# Only some compounds are listed: those with a hit (about 3.2% of all), similar ones and a draw of the others.
# Ecoli rRNA inh: reduced GFP signal of wild-type E. coli, primary screen, bacterial rRNA inhibitor project, GFP/RFP fluorescence, OD600, single point; E. coli WT GFP vs humanized-ribosome RFP mutants, 24 h; hits give low values; DMSO median 0, no signal -100; GFP signal change (wild-type ribosome), % (test concentration not listed); 1.6% of 350,000 active;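 active = significant combined selectivity score with lowered wild-type GFP, culture density cut under 30%, mutant RFP and density less affected; inactive = any of these conditions unmet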
# ERAP1 HTS inh: human ERAP1 aminopeptidase inhibitors, primary screen, biochemical, single point, plate reader; 0.15% of 340,000 active; recombinant ERAP1, Leu-AMC fluorescence, 60 min; inhibition, % at 10.7 µM; Endoplasmic reticulum aminopeptidase 1 (Homo sapiens), Q9NZ08;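 active = mean replicate inhibition of at least 30%, or all replicates individually reaching that 30% level; inactive = mean below 30% and not every replicate reaching it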
# Target sequence (Q9NZ08 whole entry, looked up): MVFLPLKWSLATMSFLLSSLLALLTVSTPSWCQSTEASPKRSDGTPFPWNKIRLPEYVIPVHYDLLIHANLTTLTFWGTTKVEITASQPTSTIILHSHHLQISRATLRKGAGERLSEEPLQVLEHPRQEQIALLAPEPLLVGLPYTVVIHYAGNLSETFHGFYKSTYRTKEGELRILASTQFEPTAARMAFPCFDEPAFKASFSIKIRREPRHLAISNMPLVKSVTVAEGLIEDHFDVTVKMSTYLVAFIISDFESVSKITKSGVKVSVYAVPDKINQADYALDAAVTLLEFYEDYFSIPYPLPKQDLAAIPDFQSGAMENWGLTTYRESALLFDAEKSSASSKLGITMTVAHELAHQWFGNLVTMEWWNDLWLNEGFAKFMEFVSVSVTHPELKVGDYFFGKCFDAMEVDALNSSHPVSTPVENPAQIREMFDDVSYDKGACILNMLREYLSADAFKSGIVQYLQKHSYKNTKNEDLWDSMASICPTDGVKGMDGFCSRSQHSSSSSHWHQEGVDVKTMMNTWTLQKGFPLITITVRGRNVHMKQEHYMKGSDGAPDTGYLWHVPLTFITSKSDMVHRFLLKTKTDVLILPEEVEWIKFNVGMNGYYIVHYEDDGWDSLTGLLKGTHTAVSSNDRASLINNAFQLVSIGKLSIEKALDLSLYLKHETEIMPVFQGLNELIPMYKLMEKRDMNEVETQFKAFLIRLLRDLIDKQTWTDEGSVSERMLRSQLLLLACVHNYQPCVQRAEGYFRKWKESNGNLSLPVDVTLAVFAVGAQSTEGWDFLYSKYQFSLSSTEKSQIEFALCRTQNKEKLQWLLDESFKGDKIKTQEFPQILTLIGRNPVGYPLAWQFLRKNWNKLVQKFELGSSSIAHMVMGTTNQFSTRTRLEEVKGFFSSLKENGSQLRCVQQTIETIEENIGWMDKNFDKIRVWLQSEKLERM
# PGC1a acetyl inh: inhibitors of PGC1a acetylation signal, primary screen, cell-based, U2OS, AlphaScreen, inhibitor mode; 0.17% of 350,000 active; AlphaScreen anti-acetyl-lysine; with virally co-expressed GCN5 acetyltransferase; inhibition, % at 15.6 µM; AID 651687, 2012;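 active = every replicate shows inhibition of at least 40%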
# INS-1E GSIS act: GLuc luminescence reporter in INS-1E cells, primary screen for activators of glucose-dependent secretion of insulin; INS-1E GLuc reporter insulin secretion, 2-3 h; activation, % at 16.6 µM; 0.61% of 370,000 active; AID 743287, 2014;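 active = lowest replicate activation of at least 40%, so every replicate reaches that level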
# DENV2 CPE: inhibitors of DENV2 cytopathic effect, primary screen, cell-based, plate reader, single concentration; DENV2-infected cells, cytopathic effect rescue; CPE inhibition, % at 9.99 µM; 1.7% of 350,000 active; in the data active = CPE inhibition above about 20%, passing the limit was not always enough; tested in BHK-21 cells
# CaV13 ICDI inh: Primary screen for inhibitors of IQ motif and Ca2+-dependent inactivation inhibitor domain binding in CACNA1D, Förster resonance energy transfer in living cells, … | AID 743397 | 0.098% of 340,000 active | HEK cells, CFP/YFP FRET ICDI-IQ, plate reader, 10 min; percent FRET-ratio fall versus neutral wells | inhibition, % at 12.3 µM;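 active = mean replicate inhibition of at least 30% and at least 1% of replicates passing that level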
# A number is an active result; n = inactive; u = inconclusive; x = not tested or not shown.
SMILES,Ecoli rRNA inh,ERAP1 HTS inh,PGC1a acetyl inh,INS-1E GSIS act,DENV2 CPE,CaV13 ICDI inh
COc1ccc2c3c(n(C)c2c1)[C@H](CO)N(CC1CC1)CC31CCN(C(=O)Nc2ccc(F)cc2F)CC1,n,x,n,n,n,x
Cc1ccc(-n2cc(CNCCCn3ccnc3C)c(-c3ccc(F)cc3)n2)cc1,n,n,n,43.9,n,n
Cc1ccc(S(=O)(=O)N(C)C[C@H]2OCCCC[C@@H](C)Oc3ccc(NC(=O)Nc4ccccc4)cc3C(=O)N([C@@H](C)CO)C[C@@H]2C)cc1,n,n,n,n,u,x
CCOC(=O)Cc1csc(NC(=O)Cc2ccc(Cl)cc2)n1,-22,n,x,n,n,n
CCOc1ccc(CCNS(=O)(=O)c2cn(C)cn2)cc1OCC,n,n,n,60.0,n,n
CC(C)[C@H]1CC=CC[C@@H](C)Oc2ccccc2C(=O)N(C)[C@H](C)C(=O)N1 (mixture of isomers),n,x,x,n,x,x
C[C@@H]1CCCCO[C@H](CN(C)C(=O)NC2CCCCC2)[C@H](C)CN([C@H](C)CO)C(=O)c2cc(NS(=O)(=O)c3cccs3)ccc2O1,n,n,n,n,n,x
CC(C)NC(=O)N(C)C[C@@H]1OCCCC[C@@H](C)Oc2ccc(N(C)C)cc2C(=O)N([C@@H](C)CO)C[C@H]1C,n,n,n,n,n,x
Cc1noc(C)c1NC(=O)N(C)C[C@H]1Oc2ccc(NS(=O)(=O)c3ccc(Cl)cc3)cc2CC(=O)N([C@@H](C)CO)C[C@@H]1C,n,n,n,n,n,x
CCOC(=O)c1cc2c(=O)n3cccc(C)c3nc2n(Cc2ccco2)c1=NC(=O)c1ccc(C)cc1,x,x,n,x,x,x
N#Cc1cc(O)c(-n2nnc3ccccc32)cc1C#N,n,n,n,n,n,n
COc1ccc(CN(C)C[C@H]2OCCCC[C@@H](C)Oc3ccc(NS(=O)(=O)c4cn(C)cn4)cc3C(=O)N([C@H](C)CO)C[C@@H]2C)cc1,n,n,n,n,52,x
Cc1ccc(C(=O)N2CCN3C(=O)c4ccccc4C23c2ccccc2)cc1 (stereo unspecified),n,n,n,41.7,n,n
Cc1cccc(-c2ccc([C@H]3[C@H](CO)N4C(=O)CN(C(=O)c5cnccn5)C[C@@H]34)cc2)c1,n,x,x,n,x,x
O=C(CCCN1C(=O)/C(=C\c2ccccc2)SC1=S)N1CCOCC1,-21.1,n,n,n,n,n
C[C@H](CO)N1C[C@H](C)[C@H](CN(C)Cc2ccc(C(=O)Nc3ccccc3N)cc2)Oc2c(NC(=O)Nc3ccc(F)cc3)cccc2C1=O,n,n,n,n,36,x
CO[C@@H]1CN(C)C(=O)c2cc(NS(C)(=O)=O)ccc2OC[C@H](C)N(C(=O)CN(C)C)C[C@@H]1C,n,n,n,n,76,x
C[C@@H]1CN([C@H](C)CO)C(=O)Cc2cc(NC(=O)Nc3ccc(F)cc3)ccc2O[C@H]1CN(C)Cc1ccc(C(F)(F)F)cc1,n,n,n,n,n,x
C[C@H]1CN([C@@H](C)CO)C(=O)c2ccccc2-c2ccccc2CO[C@@H]1CN(C)Cc1cccc(C(F)(F)F)c1,n,n,n,56,n,x
O=C(O)/C=C/C(=O)Nc1nc(-c2ccc3ccccc3c2)cs1,-34,n,x,n,n,n
CC(=O)N1CC2(C1)[C@@H](c1ccc(-c3ccc(C#N)cc3)cc1)[C@@H](CO)N2CCC(F)(F)F,n,n,n,n,n,x
O=C(CSc1ccc(-c2ccco2)nn1)NC1CCCC1,n,n,n,40.1,n,n
Cc1ccc(S(=O)(=O)N[C@H]2C=C[C@@H](CC(=O)NCCN3CCCCC3)O[C@@H]2CO)cc1,n,n,n,n,n,x
